From PubChem BioAssay (NCATS) come the findings set out here.

Inconclusive results are not listed. Active and inactive are the calls of the source. Calls come from the whole dose curve; as a rule, active = well fitted cell-killing curve with a large enough effect; inconclusive = small, poorly fitted or top-dose-only effect; inactive = flat fitted curve, though single readings scatter.

A short description of test [1]: Cell Viability - LYMP2-025 (AID 976). Note: potency is the fitted concentration of half-maximal effect. A digest of the protocol:
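Acute cytotoxicity is scored as a concentration-dependent fall in intracellular ATP, measured by luciferase luminescence, in human lymphoblastoid LYMP2-025 cells exposed to compound for 24 hours at 37 C. AC50 values come from standard Hill fits.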

A short description of test [2]: Cell Viability - LYMP2-002 (AID 977).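 Note: series mostly up to about 92 µM; compound exposure lasted 24 h at 37 °C.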 A digest of the protocol:
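Human lymphoblastoid cells, 2500/well, complete medium; 5 h 37 C settle; compound 24 h 37 C; CellTiter-Glo, 30 min RT; luminescence. Decrease in ATP = cytotoxicity; AC50 via Hill equation.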

The nature of test [3]: Cell Viability - LYMP2-006 (AID 978). Note: series mostly up to about 92 µM; nearly all actives have a fitted effect of over 60% in size. A digest of the protocol: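 qHTS, 1536-well; 2500 cells/well, 5 hr 37 C; cpd 24 hr 37 C; CellTiter-Glo 30 min RT; luminescence. Tetraoctylammonium bromide pos. ctrl. AC50 via Hill eqn.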
A short description of test [4]: Cell Viability - LYMP2-008 (AID 980). Note: nearly all actives have a fitted effect of over 60% in size. A digest of the protocol:
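Cells seeded at 2500/well and rested 5 hr at 37 C; compounds added over a concentration range and incubated 24 hr at 37 C; CellTiter-Glo added, 30 min at room temperature; luminescence read and AC50 fitted with Hill model.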

The nature of test [5]: Cell Viability - LYMP2-010 (AID 981). Note: nearly all actives have a fitted effect of over 55% in size. Note: potency is the fitted concentration of half-maximal effect. A digest of the protocol: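 Steps: seed 2500 LYMP2-010 cells per well; incubate 5 hr at 37 C; add compound; incubate 24 hr at 37 C; add CellTiter-Glo, wait 30 min at room temperature; read luminescence. Concentration-response fitted to Hill equation for AC50.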
Test [6] is described as follows: Cell Viability - LYMP2-012 (AID 982).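 Note: cellular ATP by luciferase luminescence where a drop means cytotoxicity; cells exposed to compound for one day before reading; nearly all actives have a fitted effect of over 55% in size.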
A short description of test [7]: Cell Viability - LYMP2-014 (AID 983). Note: series mostly up to about 92 µM; nearly all actives have a fitted effect of over 50% in size. A digest of the protocol:
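Cells are plated at 2500/well and left 5 hr at 37 C. Compounds are added across a concentration range and incubated 24 hr at 37 C in complete medium. CellTiter-Glo is added, and luminescence is read after 30 min at room temperature.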

Test [8] is described as follows: Cell Viability - LYMP2-016 (AID 984). Note: nearly all actives have a fitted effect of over 55% in size. In short, it runs like this:
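qHTS, 1536-well: 2500 LYMP2-016 cells/well, 5 hr 37 C, compound added, 24 hr 37 C, CellTiter-Glo 30 min RT, luminescence. Tetraoctylammonium bromide positive control. AC50 via Hill fit.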

Test [9] can be described thus: Cell Viability - LYMP2-018 (AID 985).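 Note: compound exposure lasted 24 hr at 37 °C; nearly all actives have a fitted effect of over 50% in size.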 In short, it runs like this: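 Seed 2500 lymphoblastoid cells per well, incubate 5 hr at 37 C, add compound and incubate 24 hr at 37 C, add CellTiter-Glo, wait 30 min at room temperature, then read luminescence.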
Test [10] can be described thus: Cell Viability - LYMP2-007 (AID 979).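 Note: cells exposed to compound for 24 h before reading; nearly all actives have a fitted effect of over 60% in size.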 In short, it runs like this: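 Cells are seeded at 2500 per well and rested 5 hr. Compounds are then added over a concentration series for 24 hr at 37 C. CellTiter-Glo is added for 30 min at room temperature before luminescence reading.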

`C=C(C)C(=O)OCCCCCC`: the Potency result in test [1], in [2], in test [3], in test [4], in [5] and in test [6] was “inactive” throughout. Besides, the Potency result in test [7], in [8] and in test [9] was “inactive” each time.

For the molecule `c1ccc2c(c1)Oc1ccccc1S2`, the Potency in test [1] is 0.001 µM (active). The Potency entry in test [2], in test [3], in test [4], in test [5], in [6] and in [7] was “inactive” each time. The Potency result in [8] and in test [9] was “inactive” in each case.

As to `Cc1ccc(C)cc1`, the Potency result in test [1], in test [2], in test [3], in test [4], in test [5] and in test [6] was “inactive” in each case. Moreover, the Potency result in test [7], in test [8] and in test [9] was “inactive” throughout.

Turning to `C=CCOC(=O)COCCC(C)C`, the Potency result in [1], in [2], in test [3], in [5], in test [6] and in test [7] was “inactive” each time. Also, the Potency result in test [8] and in test [9] was “inactive” throughout.

With `Cc1ccccc1C(=O)O`, the Potency entry in test [1], in test [2], in [3], in [4], in [5] and in test [6] was “inactive” throughout. Further, the Potency entry in [7], in test [8] and in test [9] was “inactive” in each case.

As to `Cc1cccc2ccccc12`, the Potency result in [2], in test [3], in [10], in test [4], in test [5] and in test [6] was “inactive” throughout. In addition, the Potency result in [7], in test [8] and in test [9] was “inactive” throughout.

Consider `O=Nc1ccc(NO)cc1`, for which the Potency entry in test [1], in test [2], in [3], in [4] and in test [7] was “inactive” each time. In addition, the Potency in [5] was 50.1 µM (active).

Regarding `OC(CCl)CCl`, the Potency entry in test [1], in test [2], in test [3], in [4], in [5] and in test [6] was “inactive” each time. In addition, the Potency entry in test [7], in [8] and in [9] was “inactive” each time.

With `Nc1nc(CC(=O)O)cs1`, the Potency result in test [1], in [2], in test [3], in test [4], in [5] and in [6] was “inactive” each time. In addition, the Potency result in test [8] and in test [9] was “inactive” throughout.

On to `OC/C(Br)=C(\Br)CO`, for which the Potency entry in test [1], in test [2], in test [3], in test [4], in test [5] and in test [6] was “inactive” in each case. For the same molecule, the Potency result in test [7], in [8] and in test [9] was “inactive” throughout.

Regarding `Cc1cc(C)cc(N)c1`, the Potency result in test [1], in test [2], in test [3], in [4], in test [5] and in test [6] was “inactive” each time. Also, the Potency result in [7], in test [8] and in test [9] was “inactive” throughout.

On to `CCNc1cc(O)ccc1C`, for which the Potency result in test [2], in test [3], in [10], in test [4], in [5] and in test [6] was “inactive” in each case. Also, the Potency entry in test [7], in [8] and in test [9] was “inactive” throughout.

Regarding `C=CC(=O)OCCCC`, the Potency entry in [1], in test [2], in test [3], in [5], in test [6] and in test [7] was “inactive” throughout. Also, the Potency entry in test [8] and in [9] was “inactive” each time.

`O=[N+]([O-])c1ccc(CCO)cc1`: the Potency result in [1] and in test [10] was “inactive” each time.

Take `C=C(C)C(=O)OCCCCCCCCCC`: the Potency result in test [1], in test [2], in [3], in [4], in test [5] and in [6] was “inactive” in each case. The Potency result in [7], in test [8] and in [9] was “inactive” in each case.

Turning to `CC(N)CN` (centres undefined), the Potency result in test [1], in test [2], in test [3], in test [4], in test [5] and in test [6] was “inactive” throughout. The Potency result in test [7], in test [8] and in [9] was “inactive” in each case.

With `CC(C)(c1cc(Br)c(OCC(Br)CBr)c(Br)c1)c1cc(Br)c(OCC(Br)CBr)c(Br)c1` (centres undefined), the Potency result in [1], in [2], in test [3], in [4], in test [5] and in [6] was “inactive” throughout. The Potency entry in [7], in test [8] and in test [9] was “inactive” in each case.

Regarding `COc1ccc(OC)cc1`, the Potency entry in [1], in [2], in test [3], in [4], in test [5] and in test [6] was “inactive” in each case. Also, the Potency result in [7], in [8] and in test [9] was “inactive” in each case.

For the molecule `CCC(=O)/C=C/C1C(C)=CCCC1(C)C` (centres undefined), the Potency result in test [1], in test [2], in test [3], in [4], in test [7] and in test [8] was “inactive” in each case. In addition, the Potency result in test [9] is “inactive”. In addition, the Potency in test [5] was 50.1 µM (active).

Regarding `CCCCCNCCCCC`, the Potency entry in [2], in test [3], in test [10], in [4], in test [5] and in test [6] was “inactive” each time. Also, the Potency result in [7], in [8] and in test [9] was “inactive” each time.

On to `ICCc1ccccc1`, for which the Potency result in [1], in test [2], in [3], in [4], in test [6] and in [7] was “inactive” in each case. The Potency entry in test [8] and in test [9] was “inactive” each time.

Consider `CCCCC(CC)CO` (centres undefined), for which the Potency result in test [1], in [2], in [3], in test [4], in test [5] and in test [6] was “inactive” in each case. Moreover, the Potency result in [8] and in [9] was “inactive” throughout.

`O=C1OC(=O)c2c(Br)c(Br)c(Br)c(Br)c21`: the Potency result in test [1], in test [2], in test [3], in [4], in test [5] and in test [6] was “inactive” each time. In addition, the Potency entry in test [7], in test [8] and in test [9] was “inactive” each time.

On to `FC(F)(F)c1ccccc1Cl`, for which the Potency entry in [2], in test [3], in test [10], in test [4], in test [5] and in [6] was “inactive” each time. In addition, the Potency result in [7], in test [8] and in test [9] was “inactive” throughout.

On to `C/C=C(/C)C#N`, for which the Potency result in test [1], in test [2], in [3], in [4], in test [5] and in test [6] was “inactive” throughout. Besides, the Potency entry in test [8] and in test [9] was “inactive” each time.

In the case of `CCOC(C)(C)C`, the Potency entry in [1], in test [2], in test [3], in [4], in test [5] and in test [6] was “inactive” throughout. Also, the Potency result in [7], in [8] and in test [9] was “inactive” in each case.

Consider `N#CCc1ccccc1[N+](=O)[O-]`, for which the Potency result in test [1], in test [2], in test [3], in test [4], in test [5] and in test [6] was “inactive” in each case. For the same molecule, the Potency result in test [7], in [8] and in test [9] was “inactive” each time.

Regarding `CC(C)=CCl`, the Potency result in test [1], in test [2], in test [3], in test [4], in [5] and in test [6] was “inactive” in each case. Moreover, the Potency result in test [7], in test [8] and in [9] was “inactive” throughout.

For `O=c1[nH][nH]c(=O)c2cc([N+](=O)[O-])ccc12`, the Potency entry in [1], in test [2], in test [3], in test [4], in test [5] and in test [6] was “inactive” in each case. For the same molecule, the Potency result in [8] and in test [9] was “inactive” in each case.

Turning to `CCNS(=O)(=O)c1ccc(C)cc1`, the Potency result in test [1], in [2], in [10], in test [4], in [5] and in test [6] was “inactive” each time. Moreover, the Potency entry in test [7], in test [8] and in test [9] was “inactive” throughout.

`O=C(Cl)c1c(Cl)cccc1Cl`: the Potency entry in test [1], in test [2], in test [3], in [5], in test [6] and in [7] was “inactive” throughout. The Potency entry in [8] and in test [9] was “inactive” in each case.

`Cc1ccc(C#N)cc1`: the Potency result in test [1], in test [2], in test [3], in [4], in test [5] and in [6] was “inactive” each time. The Potency result in test [7], in test [8] and in [9] was “inactive” each time.

Consider `CCOc1ccc(NC(C)=O)cc1N`, for which the Potency result in [2], in [3], in test [10], in [4], in test [5] and in test [6] was “inactive” each time. For the same molecule, the Potency result in [7], in [8] and in test [9] was “inactive” each time.

`C1CCCC1`: the Potency entry in [1], in test [2], in test [3], in [4], in test [5] and in test [6] was “inactive” each time. In addition, the Potency entry in [7], in [8] and in test [9] was “inactive” each time.

As to `CC(C)=CCC/C(C)=C/C=O`, the Potency entry in test [1], in [2], in test [3], in test [4], in test [5] and in test [6] was “inactive” in each case. Also, the Potency result in test [7], in test [8] and in test [9] was “inactive” in each case.

Regarding `C[C@@H]1CC2(OC3C[C@@]4(C)C5=CC[C@H]6C(C)(C)C(O[C@@H]7OC[C@@H](O)[C@H](O)[C@H]7O)CC[C@@]67C[C@@]57CC[C@]4(C)C31)OC(O)C1(C)OC21` (some centres undefined), the Potency result in test [2], in test [3], in test [10], in [4], in test [5] and in test [6] was “inactive” throughout. For the same molecule, the Potency entry in [7], in [8] and in test [9] was “inactive” in each case.

Turning to `CC(C)=C1CCC(C)CC1=O` (centres undefined), the Potency result in test [2], in test [3], in test [10], in [4], in test [5] and in [6] was “inactive” each time. The Potency entry in [7], in [8] and in [9] was “inactive” throughout.
